From PubChem BioAssay (NCI)
Compounds without any hit were thinned out: in the full panel of roughly 79,000, 15% have a hit. A number with no mark means an inactive call. The source made the active and inactive calls. Rule as the data show it: active = growth inhibition above about 70%; inactive = the rest.

Key:
[1] = NCI Yeast Anticancer Drug Screen. Data for the rad50 strain (AID 155);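 also: 0% = growth of vehicle-only cultures of the same strain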; settings: S. cerevisiae rad50 strain growth inhibition, active compounds read high
Outline: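 DNA repair mutant yeast, compound exposure, growth read-out; inhibition is taken relative to vehicle.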

[2] = NCI Yeast Anticancer Drug Screen. Data for the mec2-1 strain (AID 157); settings: S. cerevisiae mec2-1 strain, active compounds read high
Outline: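 Each compound was tested on mec2-1 yeast, a strain altered in DNA damage repair or cell cycle control. Growth inhibition is reported relative to vehicle.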

[3] = NCI Yeast Anticancer Drug Screen. Data for the sgs1 mgt1 strain (AID 161);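 also: 0% = growth of cultures given vehicle only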; settings: S. cerevisiae sgs1 mgt1 strain, active compounds read high
Outline: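 Test agents were incubated with a DNA-repair-mutant yeast strain. Growth was then read and compared against vehicle-treated controls.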

[4] = NCI Yeast Anticancer Drug Screen. Data for the cln2 rad14 strain (AID 165);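 also: 0% = growth equal to vehicle treated cultures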; settings: S. cerevisiae cln2 rad14 strain, active compounds read high
Outline: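 Test compounds were added to cln2 rad14 yeast cultures; inhibition of growth was then determined by comparison with vehicle treatment.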

[5] = NCI Yeast Anticancer Drug Screen. Data for the bub3 strain (AID 167); settings: S. cerevisiae bub3 mutant strain, active compounds read high
Outline: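 In this screen, a yeast mutant lacking normal mitotic checkpoint function is challenged with compound. Relative growth versus vehicle gives the inhibition value.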

[6] = NCI Yeast Anticancer Drug Screen. Data for the mlh1 rad18 strain (AID 175); settings: S. cerevisiae mlh1 rad18 strain growth inhibition, active compounds read high
Outline: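 Inhibition values reflect reduced growth of mutant yeast versus vehicle-treated controls following compound exposure; the mutations affect DNA damage repair.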

[7] = at 5.0 µM (retest, dose inferred, filed as 0.5)
[8] = at 50.0 µM (retest, dose inferred, filed as 5.0)

| Compound | growth inhibition [1, 7] | growth inhibition [1, 8] | growth inhibition ([1]; at 50.0 µM) | growth inhibition [2, 7] | growth inhibition [2, 8] | growth inhibition ([2]; at 50.0 µM) | growth inhibition [3, 7] | growth inhibition [3, 8] | growth inhibition ([3]; at 50.0 µM) | growth inhibition [4, 7] [%] | growth inhibition [4, 8] | growth inhibition ([4]; at 50.0 µM) | growth inhibition [5, 7] | growth inhibition [5, 8] | growth inhibition ([5]; at 50.0 µM) | growth inhibition [6, 7] | growth inhibition [6, 8] | growth inhibition ([6]; at 50.0 µM) |
| --- | --- | --- | --- | --- | --- | --- | --- | --- | --- | --- | --- | --- | --- | --- | --- | --- | --- | --- |
| Cc1cc(Cl)cc2c1OCN(C)C2 | 0% | 93% (active) | 99% (active) | 1% | 96% (active) | 99.2% (active) | 1% | 97% (active) | 98.8% (active) | -6 | 96% (active) | 99.3% (active) | -5% | 94% (active) | 99% (active) | 0% | 94% (active) | 99.5% (active) |
| O=C1CCS(=O)(=O)c2ccccc21 | 21% | 100% (active) | 91.2% (active) | -2% | 99% (active) | 65.4% | 24% | 99% (active) | 57.7% | 3 | 94% (active) | 36.9% | 34% | 99% (active) | 33.4% | 36% | 99% (active) | 64% |
| O=C1C(N2CCOCC2)=C(Cl)C(=O)c2ncccc21 | 66% | 95% (active) | 83.8% (active) | 30% | 97% (active) | 83.8% (active) | 35% | 96% (active) | 89.8% (active) | 13 | 92% (active) | 89% (active) | 31% | 97% (active) | 89.7% (active) | 61% | 96% (active) | 89.3% (active) |
| CC(=O)OC1C(OC(C)=O)C2C(C)CC3OC(=O)C(C)C3CC2(C)C1OC(C)=O (stereo not given) | -7% | 71% (active) | 78.2% (active) | 2% | 82% (active) | 77.2% (active) | -6% | 69% | 73.6% (active) | 34 | 46% | 32.4% | 9% | 80% (active) | 67% | -18% | 81% (active) | 72.7% (active) |
| COc1cc(CNC(=O)CCCCCCCC/C=C/Br)ccc1O | -32% | 93% (active) | 84.7% (active) | -7% | 96% (active) | 85.8% (active) | -2% | 92% (active) | 90.5% (active) | -4 | 94% (active) | 85% (active) | -4% | 95% (active) | 87.6% (active) | -16% | 92% (active) | 87.5% (active) |
| CCN(CC)Cc1cc(Nc2c3ccccc3nc3c4ccccc4n(C)c23)ccc1O | 0% | 23% | 74.2% (active) | 2% | -4% | 16.2% | -10% | 9% | 30.2% | 0 | 0% | -1.6% | -6% | 13% | 55.3% | -10% | 0% | 42.9% |
| COc1ccc2c(c1)OC(OC)(c1ccccc1)C(O)(OC)C2=O (stereo not given) | 1% | 21% | 40.7% | -7% | 22% | 31.8% | 3% | 35% | 59% | -9 | 15% | 7.25% | -1% | 17% | 20.4% | -4% | 33% | 44.4% |
| Nc1ccc2nc(N)sc2c1 | -5% | 8% | 20.1% | -6% | 2% | -3.75% | 0% | -47% | 18.5% | 0 | 2% | 42.9% | -2% | 90% (active) | -15.2% | -4% | 4% | -6.65% |
| COC1=Nc2ccccc2S(=O)(=O)C=C1 | 4% | 87% (active) | 98.2% (active) | 3% | 79% (active) | 98.5% (active) | 2% | 89% (active) | 99.2% (active) | 6 | 79% (active) | 95.8% (active) | 11% | 98% (active) | 98.7% (active) | 12% | 94% (active) | 98.3% (active) |
| COc1c2c(c(C)c3ccc4ccccc4c13)CCN=C2 | -11% | 93% (active) | 80.2% (active) | -4% | 95% (active) | 43.3% | -5% | 96% (active) | 88.2% (active) | -9 | 83% (active) | 13.4% | 10% | 96% (active) | 79.2% (active) | -9% | 93% (active) | 79.9% (active) |
| Cc1c(O)c2c(c(O)c1Br)C(=O)C=CC2=O | 88% (active) | 96% (active) | 70.8% (active) | 93% (active) | 98% (active) | 90.5% (active) | 74% (active) | 98% (active) | 90.5% (active) | 49 | 97% (active) | 87.3% (active) | 98% (active) | 98% (active) | 89.1% (active) | 96% (active) | 97% (active) | 90.8% (active) |
| CC(C)C[NH-].CC(C)C[NH-].[Cl][Pt+2]([Cl])([Cl])[Cl] | 72% (active) | 98% (active) | 85.2% (active) | 46% | 99% (active) | 91.5% (active) | 70% (active) | 99% (active) | 89.2% (active) | 53 | 99% (active) | 83.5% (active) | 70% (active) | 99% (active) | 89.5% (active) | 66% | 98% (active) | 87.8% (active) |
| O/N=C1/CCCC/C1=C/c1ccc(Cl)cc1 | -152% | -124% | 82.7% (active) | -48% | -53% | 53.4% | -63% | -23% | 74% (active) | -57 | -62% | 64.8% | -66% | -78% | 65.5% | -144% | -111% | 80% (active) |
| c1ccc2cc3nc4ccccc4nc3cc2c1 | 44% | 82% (active) | 87.9% (active) | 21% | 38% | 51.4% | 13% | 22% | 20.9% | 15 | 38% | 70.1% (active) | 42% | 57% | 68.3% | 25% | 58% | 73% (active) |
| COc1cc(C2=NCCO2)cc(OC)c1OC | -158% | -155% | 9.4% | -45% | -52% | -5.5% | -62% | -60% | -3.85% | -59 | -62% | 61.9% | -67% | -79% | 0.55% | -196% | -117% | 3.95% |
| Cc1cc(Cl)ccc1Nc1sc(C(=O)c2cc3cc(Cl)ccc3o2)c(N)c1C#N | 16% | 53% | 23.7% | -3% | 48% | 45.5% | 8% | 65% | 45% | 6 | 84% (active) | 83% (active) | 13% | 55% | 50.1% | -7% | 66% | 36.5% |
| CCC1(O)c2ccccc2C(O)(CC)c2ccccc21 (stereo not given) | 11% | 28% | 74% (active) | 3% | 40% | 89.6% (active) | 5% | 53% | 23.4% | 3 | 21% | 96.5% (active) | 7% | 54% | 97% (active) | 14% | 68% | 97.7% (active) |
| COC(=O)c1cccc2cccc(C(=O)Nc3ccc(C)cc3C)c12 | 74% (active) | 99% (active) | 86.2% (active) | 79% (active) | 99% (active) | 91.9% (active) | 60% | 99% (active) | 83.2% (active) | 33 | 99% (active) | 87.7% (active) | 76% (active) | 92% (active) | 90.5% (active) | 90% (active) | 99% (active) | 89.7% (active) |
| Cc1ccccc1C(=O)c1ccc(O)c2ccccc12 | -6% | 90% (active) | 99.4% (active) | 4% | 82% (active) | 94.5% (active) | 9% | 94% (active) | 64.3% | -10 | 65% | 29.3% | 4% | 71% (active) | 55.2% | 32% | 94% (active) | 99.4% (active) |
| O=C1OS(=O)(=O)c2cc3c(cc21)C1C(C2C3C3(Cl)C(Cl)=C(Cl)C2(Cl)C3(Cl)Cl)C2(Cl)C(Cl)=C(Cl)C1(Cl)C2(Cl)Cl (stereo not given) | -18% | 58% | 83.9% (active) | 48% | 72% (active) | 71.8% (active) | 55% | 80% (active) | 86.6% (active) | 8 | 77% (active) | 60.9% | 3% | 81% (active) | 74% (active) | 63% | 91% (active) | 73.8% (active) |
